Screening data from PubChem BioAssay.
Vaccinia Venus = qHTS for Stage-Specific Inhibitors of Vaccinia Orthopoxvirus: Venus Reporter Primary qHTS; Vaccinia virus Venus reporter expression, fluorescence; Potency, µM (top dose mostly 36.5 µM), for inactives: top-dose activity change, negative = inhibition, most hits filed as inhibitors; actives 0.46% (n = 330,000); AID 720580, 2013; calls by dose curve; tested in A549 cells; further: potency means the concentration at half of the fitted maximal effect; nearly all actives have a fitted effect of over 30% in size
HCV inh = qHTS Assay for Inhibitors of Hepatitis C Virus (HCV) | Huh7.5.1 HCVcc-Cre infection, luciferase reporter, 44 h | Potency, µM (titrated, usually from 41.8 µM), without a hit: at the highest dose activity change, negative = inhibition, usual class: inhibitors | actives 3.4% (n = 340,000); active means well fitted inhibition curve with a large enough effect; inconclusive means small, poorly fitted or top-dose-only effect, or another doubt; inactive means no such curve, though single readings can be large or run the other way; further: potency means the concentration at half of the fitted maximal effect
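Reporter virus HCVcc-Cre (~0.5 moi) infects cells exposed to compound; seeding density 1,000 cells/well with 4 h settling beforehand. Luminescence, 15 sec read, taken 44 h post-infection following a 15 min RT substrate incubation.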
HCMV inh = qHTS Assay for inhibitors of the human cytomegalovirus (HCMV); HFF cells, HCMV-luciferase reporter, 72 h; hits give low values; activity change, negative = inhibition, % at 57.5 µM; actives 4.5% (n = 410,000); AID 1259415, 2018; in the data active means activity change below about -60%; inconclusive means no clear call, values can overlap the other calls; inactive means above about -39%
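Human foreskin fibroblasts infected with luciferase-reporter HCMV at MOI 1 PFU/cell, compounds at two doses. Luciferase measured 72 h post infection; normalized to buffer-only basal and Salinomycin (10uM) controls.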
VACV mCherry inh = qHTS for Stage-Specific Inhibitors of Vaccinia Orthopoxvirus: mCherry Reporter Primary qHTS. Potency, µM (series often up to 36.5 µM), inactives show at the top dose activity change, negative = inhibition, hits mostly inhibitors. actives 0.63% (n = 310,000). AID 720579, 2013. Vaccinia virus mCherry reporter infection, fluorescence; calls by dose curve; tested in A549 cells; further: potency means the concentration at half of the fitted maximal effect; nearly all actives have a fitted effect of over 35% in size
FMDV inh = High Throughput Screening for Foot and Mouth Disease Virus Antivirals; FMDV antiviral cell-based qHTS; Potency, µM (series often up to 57.9 µM), for the others: top-dose activity change, negative = inhibition, usual class: inhibitors; actives 1.2% (n = 410,000); calls by dose curve; tested in HEK293T cells; further: read-out not given here; potency means the concentration at half of the fitted maximal effect; nearly all actives have a fitted effect of over 45% in size
The depositor's hits bear a star; i = inactive; u = inconclusive; x = not tested or not shown; [ ] = dose if it differs, or a comment. An excerpt weighted towards active compounds, which were near 7.3% of everything screened. On the % scale 0 is the no-effect control and ±100 the full control effect.

SMILES | Vaccinia Venus | HCV inh | HCMV inh | VACV mCherry inh | FMDV inh
C(=C\c1ccnc2ccccc12)/c1ccc2c(c1)OCO2 | -17% | x | x | -18% | x
Cc1ccccc1NCc1cccn1-c1nnc(N2CCC(C)CC2)s1 | -3% | x | 5 | -6% | 20%
CN(c1ccccc1)S(=O)(=O)c1ccc(NC(=O)c2ccc(-c3ccccc3)cc2)cc1 | u | x | -96* | -25% | u
COc1ccc(/C=N/Nc2nc(C)cc(-c3ccccc3)n2)cc1OC | -15% | u | -86* | -13% | -8%
O=C(c1ccc2c(c1)N(Cc1ccc(F)cc1Cl)C(=O)c1ccccc1S2)N1CCC2(CC1)OCCO2 | -3% | x | -68* | -3% | -4%
COc1ccc(CN2CCN(C(=O)CCC(=O)Nc3nnc(C4CCCCC4)s3)CC2)cc1F | -18% | u | -73* | -11% | u
CCCOc1ccc(C(F)(F)F)cc1NS(=O)(=O)c1ccc(Cl)nc1 | u | -3% | -19 | 11µM* | 8%
Cc1ccc(N(CC(=O)NC2CCCCC2)C(=O)c2ccc(C)s2)cc1 | -3% | u | -63* | -5% | x
Cc1ccc(S(=O)(=O)N2CCC(CN3C(=O)c4cccc5cccc(c45)C3=O)CC2)cc1 | -17% | u | -17 | x | -12%
C=CCNc1cccc2c1S(=O)(=O)N[C@@H](Cc1ccccc1)CO2 | x | x | -22 | x | x
NC(=O)c1sc2nc3c(c(-c4ccco4)c2c1N)CCCC3 | x | -27% | -64* | x | u
Cc1c(C(=O)NCc2cccc(Cl)c2)sc2ncnc(N(C)C3CCCCC3)c12 | -3% | x | -6 | -9% | -17%
CCCCOCC1CN(CCCC)S(=O)(=O)c2c(NCc3cc(OC)c(OC)c(OC)c3)cccc2O1 (stereo unspecified) | x | x | -11 | x | x
CCCNc1nc(N)nc(-c2cc(Cl)ccc2OC)n1 | -12% | 0% | 15 | x | -21%
O=C(COc1ccc2ccccc2c1)Nc1ccc(O)c(-c2nc3ccccc3o2)c1 | -18% | x | x | 0% | x
Cc1cccc(-c2nc3c4c(-c5ccccc5)c(-c5ccccc5)oc4ncn3n2)c1 | -6% | x | 5 | i | -15%
COC(=O)C1=CN(CCOC23CC4CC(CC(C4)C2)C3)C=C(C(=O)OC)C1c1ccsc1 | u | 32µM* | -32 | -20% | -22%
COc1ccccc1NC(=S)N(Cc1ccc(C)cc1)Cc1ccccn1 | -4% | 11% | -8 | 0% | 0%
O=C1Nc2ccc(Br)cc2/C1=C/C(=O)c1ccccc1 | -22% | 2% | u | -15% | u
Cc1cccc(Nc2nc(-c3ccccn3)cs2)n1 | x | 7.1µM* | -7 | x | 4%
Cc1ccc(CNC(=O)CS(=O)(=O)Cc2nc(-c3ccccc3C)oc2C)cc1 | 4% | x | -61* | -10% | -10%
CCCC(NCC(O)COc1ccc(-c2ccccc2)cc1)c1ccccc1 (stereo unspecified) | x | 11µM* | -32 | x | u
COc1ccc(S(=O)(=O)N(C)c2ccc(C(=O)N3CCC(C(N)=O)CC3)cc2)cc1OC | -5% | u | -100* | i | -13%
COc1ccc(-c2[nH]ncc2[C@@H]2C[C@H]3CN(Cc4ccccc4C)C(=O)[C@]34CCCN24)cc1 | x | u | -71* | x | 14%
O=C(N/N=C/c1ccccc1Cl)c1[nH]c2ccc(Br)cc2c1-c1ccccc1 | i | 4µM* | -18 | u | -19%
SMILES | Vaccinia Venus | HCV inh | HCMV inh | VACV mCherry inh | FMDV inh
Cc1cccc(NC(=O)COc2coc(CN3CCN(c4ccccc4)CC3)cc2=O)c1C | -11% | u | -61* | i | u
CN(C)c1ccc2cc3c(c(S(=O)(=O)c4ccccc4)c2c1)CCC3 | x | x | -10 | x | x
CC(=O)Nc1ccc(NC(=O)c2cc(-c3ccc(C)c(C)c3O)n[nH]2)cc1 | x | -22% | -6 | x | 5%
COC(=O)c1c(NC(=O)CCS(=O)(=O)c2ccccc2)sc2c1CCN(C)C2 | u | -16% | -90* | u | -8%
c1ccc(CNc2ncnc3sccc23)cc1 | x | 6% | -94* | x | u
COc1ccc(C(=O)NCC(=O)OCC(=O)c2ccc3ccccc3c2)cc1 | -14% | x | x | -17% | x
O=S(=O)(Nc1cc(Sc2ncn[nH]2)c(O)c2ccccc12)c1ccccc1 | 2.5µM* | u | -99* | 6.3µM* | 25µM*
